Data: PubChem BioAssay AID1159580 (chemical genetic matrix, 2015)
“And” between values parts separate entries of the source, which are not always exact repeats. Equal entries are not always repeated. The whole screen tested about 5,500 compounds, of which about 2,000 (36%) were called active. Roughly 18% stayed inconclusive and do not appear here. No stated cut-off is given here; in the data, active means normalized growth mostly below about 0.91 (no sharp cut-off); inconclusive means no clear call, values can overlap the other calls; inactive means mostly above about 0.92. Some of the results follow.

Assay: chemical genetic growth profiling, strain panel (AID 1159580);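 further: tested at 20 µM; growth read once vehicle control cultures reached saturation at 30 °C; 1 = growth at the plate median or of vehicle wells; lower values mean less growth of the strain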
Conditions: S. cerevisiae deletion strains, growth OD

Measured: normalized growth

CC1(C)O[C@H]2CC(=O)OC[C@]23[C@H]2CC[C@@]4(C)[C@H](c5ccoc5)OC(=O)[C@H]5O[C@]54[C@]2(C)C(=O)C[C@@H]13
active: locus YBR021W, strain FUR4, hits give low values 1.21 [resistant]
inactive: locus YAL013W, strain DEP1, hits give low values 1.02 | locus YAL021C, strain ccr4, hits give low values 0.982 | locus YAL026C, strain drs2, hits give low values 0.99 | locus YAL030W, strain snc1, hits give low values 0.98 | locus YBL061C, strain skt5, hits give low values 0.987 | locus YBR009C, strain hhf1, hits give low values 0.968 | locus YBR023C, strain chs3, hits give low values 0.995 | locus YBR171W, strain sec66, hits give low values 0.964 | locus YBR229C, strain ROT2, hits give low values 1.01 | locus YBR231C, strain swc5, hits give low values 1 | locus YBR279W, strain paf1, hits give low values 0.992 | locus YCL011C, strain gbp2, hits give low values 0.98 | locus YCL016C, strain dcc1, hits give low values 0.99 | locus YCL029C, strain bik1, hits give low values 0.976 | locus YCL061C, strain MRC1, hits give low values 0.974 | locus YCL069W, strain vba3, hits give low values 0.969 | locus YCR088W, strain abp1, hits give low values 0.984 | locus YDL005C, strain med2, hits give low values 0.962 | locus YDL035C, strain GPR1, hits give low values 1.02 | locus YDL040C, strain nat1, hits give low values 0.984 | locus YDL074C, strain BRE1, hits give low values 0.992 | locus YDL101C, strain DUN1, hits give low values 0.985 | locus YDL134C, strain PPH21, hits give low values 1.01 | locus YDL185W, strain tfp1, hits give low values 0.962 | locus YDL192W, strain arf1, hits give low values 0.988 | locus YDR001C, strain nth1, hits give low values 0.984 | locus YDR069C, strain doa4, hits give low values 0.989 | locus YDR101C, strain arx1, hits give low values 0.998 | locus YDR137W, strain rgp1, hits give low values 1.01 | locus YDR150W, strain NUM1, hits give low values 0.994 | locus YDR159W, strain sac3, hits give low values 0.99 | locus YDR162C, strain NBP2, hits give low values 1.02 | locus YDR195W, strain ref2 0.967 | locus YDR297W, strain sur2, hits give low values 1.01 | locus YDR318W, strain mcm21, hits give low values 0.994 | locus YDR334W, strain swr1, hits give low values 0.958 | locus YDR335W, strain msn5, hits give low values 0.986 | locus YDR388W, hits give low values 1.01 | locus YDR392W, strain spt3, hits give low values 0.986 | locus YDR502C, strain sam2, hits give low values 0.99 | locus YEL003W, strain gim4, hits give low values 0.981 | locus YEL037C, strain rad23, hits give low values 0.971 | locus YEL061C, strain CIN8 (second series), hits give low values 0.991 | locus YEL061C, strain CIN8, hits give low values 1 | locus YER015W, strain faa2, hits give low values 0.989 | locus YER016W, strain bim1, hits give low values 0.98 | locus YER110C, hits give low values 0.975 | locus YER111C, strain swi4, hits give low values 0.95 | locus YER155C, strain BEM2 (second series), hits give low values 0.952 | locus YER155C, strain BEM2, hits give low values 0.995 | locus YER167W, strain BCK2, hits give low values 1 | locus YFR010W, strain ubp6, hits give low values 0.986 | locus YGL078C, strain dbp3, hits give low values 0.985 | locus YGL086W, strain mad1, hits give low values 0.993 | locus YGL167C, strain pmr1, hits give low values 0.975 | locus YGL173C, strain kem1, hits give low values 0.982 | locus YGL227W, strain vid30, hits give low values 0.987 | locus YGL240W, strain doc1, hits give low values 0.962 | locus YGL248W, strain PDE1, hits give low values 1.02 | locus YGL253W, strain hxk2, hits give low values 1.01 | locus YGR135W, strain pre9, hits give low values 1 | locus YGR229C, strain SMI1, hits give low values 1.04 | locus YGR252W, strain gcn5, hits give low values 1.07 | locus YHR013C, strain ard1, hits give low values 0.95 | locus YHR027C, strain rpn1, hits give low values 0.993 | locus YHR030C, strain SLT2, hits give low values 1 and 1.01 | locus YHR079C, strain IRE1 (second series), hits give low values 0.98 | locus YHR079C, strain IRE1, hits give low values 1.03 | locus YHR094C, strain hxt1, hits give low values 0.984 | locus YHR129C, strain ARP1, hits give low values 1 | locus YHR142W, strain chs7, hits give low values 0.973 | locus YHR200W, strain rpn10, hits give low values 0.987 | locus YIL066C, strain RNR3, hits give low values 1.02 | locus YIL073C, strain SPO22, hits give low values 0.932 | locus YIL125W, strain kgd1, hits give low values 0.997 | locus YIR030C, strain dcg1, hits give low values 0.984 | locus YJL092W, strain hpr5, hits give low values 0.962 | locus YJL095W, strain BCK1 (second series), hits give low values 0.966 | locus YJL095W, strain BCK1, hits give low values 0.985 and 1.03 | locus YJL115W, strain asf1, hits give low values 0.95 | locus YJL129C, strain trk1, hits give low values 0.973 | locus YJL134W, strain LCB3, hits give low values 1 | locus YJL154C, strain vps35, hits give low values 0.975 | locus YJL164C, strain tpk1, hits give low values 0.986 | locus YJL166W, strain qcr8, hits give low values 0.979 | locus YJL168C, strain set2, hits give low values 0.989 | locus YJL187C, strain SWE1 (second series), hits give low values 0.996 | locus YJL187C, strain SWE1, hits give low values 0.967 | locus YJR043C, strain POL32, hits give low values 1.05 | locus YJR066W, strain TOR1, hits give low values 0.946 | locus YJR075W, strain HOC1, hits give low values 0.989 | locus YKL009W, strain mrt4, hits give low values 0.963 | locus YKL068W, hits give low values 0.987 | locus YKL085W, strain MDH1 (second series), hits give low values 0.992 | locus YKL085W, strain MDH1, hits give low values 0.992 | locus YKL160W, strain elf1, hits give low values 1 | locus YKR001C, strain vps1, hits give low values 0.985 | locus YKR026C, strain gcn3, hits give low values 0.998 | locus YKR091W, strain srl3, hits give low values 0.98 | locus YLL001W, strain dnm1, hits give low values 0.959 | locus YLL026W, hits give low values 0.988 | locus YLL041C, strain sdh2, hits give low values 0.97 | locus YLR027C, strain aat2, hits give low values 0.965 | locus YLR039C, strain RIC1, hits give low values 1.01 | locus YLR058C, strain SHM2, hits give low values 1 | locus YLR102C, strain apc9, hits give low values 0.983 | locus YLR113W, strain HOG1, hits give low values 1.04 | locus YLR221C, strain rsa3, hits give low values 1 | locus YLR258W, strain gsy2, hits give low values 0.996 | locus YLR262C, strain YPT6 (second series), hits give low values 1.01 | locus YLR262C, strain YPT6, hits give low values 1 | locus YLR268W, strain sec22, hits give low values 0.961 | locus YLR320W, strain mms22, hits give low values 0.992 | locus YLR330W, strain CHS5, hits give low values 0.998 | locus YLR342W, strain FKS1 (second series), hits give low values 1.07 | locus YLR342W, strain FKS1, hits give low values 0.975 | locus YLR357W, strain rsc2, hits give low values 0.99 | locus YLR370C, strain arc18, hits give low values 0.97 | locus YLR371W, strain rom2, hits give low values 0.98 | locus YLR384C, strain iki3, hits give low values 0.999 | locus YLR418C, strain cdc73, hits give low values 0.994 | locus YML016C, strain PPZ1, hits give low values 1.01 | locus YML032C, strain rad52, hits give low values 1.01 | locus YML120C, strain ndi1, hits give low values 0.969 | locus YML124C, strain tub3, hits give low values 0.99 | locus YMR058W, strain fet3, hits give low values 0.974 | locus YMR078C, strain ctf18, hits give low values 0.982 | locus YMR125W, strain sto1, hits give low values 0.985 | locus YMR129W, hits give low values 0.99 | locus YMR205C, strain PFK2, hits give low values 1.01 | locus YMR223W, strain ubp8, hits give low values 0.994 | locus YMR231W, strain pep5, hits give low values 0.981 | locus YMR263W, strain SAP30, hits give low values 0.985 | locus YMR307W, strain GAS1, hits give low values 1.04 | locus YNL067W, strain RPL9B, hits give low values 0.961 | locus YNL071W, strain lat1, hits give low values 0.995 | locus YNL128W, strain TEP1, hits give low values 0.993 | locus YNL153C, strain GIM3, hits give low values 0.994 | locus YNL183C, strain NPR1, hits give low values 0.934 | locus YNL209W, strain ssb2, hits give low values 0.979 | locus YNL233W, strain BNI4, hits give low values 0.997 | locus YNL248C, strain rpa49, hits give low values 0.979 | locus YNL250W, strain rad50, hits give low values 0.932 | locus YNL271C, strain bni1, hits give low values 0.987 | locus YNL298W, strain CLA4, hits give low values 1 | locus YNL307C, strain MCK1, hits give low values 0.983 | locus YNL322C, strain KRE1 (second series), hits give low values 0.959 | locus YNL322C, strain KRE1, hits give low values 0.997 | locus YNR049C, strain mso1, hits give low values 0.956 | locus YNR052C, strain pop2, hits give low values 0.994 | locus YOL006C, strain TOP1, hits give low values 0.922 | locus YOL012C, strain htz1 0.665 | locus YOL147C, strain pex11, hits give low values 0.998 | locus YOR001W, strain rrp6, hits give low values 0.995 | locus YOR061W, strain CKA2, hits give low values 1.01 | locus YOR069W, strain VPS5, hits give low values 1 | locus YOR070C, strain gyp1, hits give low values 0.992 | locus YOR080W, strain dia2, hits give low values 0.961 | locus YOR083W, strain WHI5, hits give low values 0.975 | locus YOR106W, strain vam3, hits give low values 1.01 | locus YOR136W, strain idh2, hits give low values 0.985 | locus YOR144C, strain elg1, hits give low values 1.01 | locus YOR184W, strain ser1, hits give low values 0.988 | locus YOR231W, strain MKK1, hits give low values 1.04 | locus YOR265W, strain rbl2, hits give low values 0.984 | locus YOR270C, strain vph1, hits give low values 0.988 | locus YOR290C, strain snf2, hits give low values 0.973 | locus YOR316C, strain cot1, hits give low values 0.992 | locus YPL051W, strain arl3, hits give low values 0.986 | locus YPL078C, strain atp4, hits give low values 0.97 | locus YPL106C, strain sse1, hits give low values 0.939 | locus YPL240C, strain hsp82, hits give low values 0.992 | locus YPL256C, strain CLN2, hits give low values 1.01 | locus YPR119W, strain clb2, hits give low values 0.994 | locus YPR141C, strain kar3, hits give low values 0.991 | locus YPR163C, strain tif3, hits give low values 1 | locus YPR167C, strain met16, hits give low values 0.989 | strain wtn01, hits give low values 0.974
